Compounds with a hit are over-represented: about 3.1% of the library has one in this group of screens.
TROY signal inh: inhibitors of TROY-dependent NF-kB signaling; Q293 LMP1-TROYcd NF-kB luciferase reporter, 4 h; inhibition, % at 10 µM; 0.98% of 360,000 active;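 active = compounds whose plate-normalised and pattern-corrected inhibition of the luciferase reporter signal at the single screening dose is 50% or more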
EBV LMP1 NFkB: Epstein-Barr LMP1 NF-kappaB reporter inhibition. inhibition, % at 12.5 µM. 0.69% of 350,000 active. LMP1-induced NF-kappaB luciferase reporter cells, luminescence; in the data active = inhibition above about 41%; inconclusive = no clear call, values can overlap the other calls;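 note: 0% = neutral control wells and 100% = reference inhibitor control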
PAX8 inh HTS: lowers PAX8-driven luciferase in RMG-I cells; 1.2% of 360,000 active; AID 652154; RMG-I TPO-luciferase reporter, SteadyGlo, 24 h; inhibition, % at 12.6 µM;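 active = mean replicate inhibition at least 60% with every replicate also reaching 60%; inconclusive = only one of the two criteria is met; inactive = mean below 60% and not all replicates reaching 60%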;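 note: luciferase light reporting Pax8 driven TPO promoter activity; plate controls were median of neutral control wells for no effect and mitoxantrone controls for full effect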
LGR2 inh: blocks bursicon-induced cAMP signaling via Drosophila LGR2; HEK293 LGR2, CRE-luciferase, bursicon-stimulated, 4 h; inhibition, % at 9.99 µM; 0.35% of 380,000 active;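 active = drop in luminescence signal, shown as inhibition above about 50% in the replicate tests, limit read from the data, passing the limit was not always enough; inconclusive = probably only some replicates passing the limit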;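 note: agonist challenge used bursicon conditioned medium at about half maximal strength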
EWS-Fli block: inhibitors of EWS/Fli oncoprotein transcriptional activity; inhibition, % at 12.6 µM; A673 NR0B1-luciferase reporter, viability-normalised; 0.67% of 350,000 active; AID 651661;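 active = mean inhibition of at least 50% after viability correction, with every replicate also passing that limit; inconclusive = mean reaches 50% but only one of two replicates passes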;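 note: firefly luciferase signal divided by Alamar Blue viability fluorescence both relative to DMSO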
TWEAK-Fn14 inh: blocks TWEAK-Fn14 interaction in a reporter cell assay; TWEAK-stimulated Fn14 reporter cells, luciferase luminescence, 8 h; inhibition, % at 10 µM; 2% of 360,000 active; AID 1159606; in the data active = inhibition above about 50%
The depositor's hits bear a star; ? = inconclusive; nt = no result shown; ! = a repeat was not active.

SMILES	TROY signal inh	EBV LMP1 NFkB	PAX8 inh HTS	LGR2 inh	EWS-Fli block	TWEAK-Fn14 inh
CC1CCCCN1c1ncnc(N)c1[N+](=O)[O-] (stereo unspecified)	37	22	-31	17	-27	61*
CCN(CC)c1ccc2c(c1)oc(=O)c1c(Cl)cc(=O)oc12	-44	-12	nt	nt	nt	76*
C/C=C/c1ccc([C@@H]2[C@@H](CO)N(C(=O)CC)[C@@H]2CNC(=O)CC)cc1	nt	nt	-8	-4	-8	nt
CCCCCc1ccc(-c2ccc(/C=C/C(N)=O)cc2)nc1	-7	-1	-107	-23	nt	16
COc1ccc(/C=N/NC(=O)Nc2cccc3nsnc23)cc1OC	14	8	86*	nt	29	62*
CC(C)(C)NC(=O)CN(Cc1cccs1)C(=O)C1COc2ccccc2O1 (stereo unspecified)	3	0	nt	nt	nt	-1
C[C@H](CO)N1C[C@H](C)[C@@H](CN(C)C(=O)Cc2cccnc2)Oc2cc(C#Cc3ccccc3F)ccc2S1(=O)=O	nt	nt	-27	-26	17	nt
CC(Nc1nc(-c2ccc(F)cc2)cs1)c1nc2cc(Cl)c(Cl)cc2n1CCOCCO (stereo unspecified)	17	-8	20	1	3	51*
COC(=O)c1ccc(COc2ccc(/C=C(\C#N)c3nc4ccccc4[nH]3)cc2OC)o1	5	-25	nt	nt	nt	60*
O=C(c1ccccc1)c1ccc2nc(-c3ccc(NC(=O)c4ccccc4Br)cc3)[nH]c2c1	5	3	nt	-8	nt	-7
COc1ccc(NC(=O)C2CCCN(CCCc3ccccc3)C2)cc1OCC(C)C (stereo unspecified)	8	-6	40	4	61*	-25
CN(Cc1c(C(=O)N/N=C/c2ccccc2O)nnn1-c1nonc1N)C1CCCCC1	3	27	70*	39	5	-21
CCNC(=O)C[C@H]1CC[C@@H]2[C@@H](COc3ccc(NC(=O)c4ccc5c(c4)OCO5)cc3C(=O)N2C)O1	nt	nt	-17	-2	-10	nt
CCN(CC)c1ccc(/C=N/N=C(N)N)c(O)c1	-3	11	12	-15	54*	-21
O=C(CN1C(=O)c2ccccc2S1(=O)=O)c1ccccc1Cl	85*	67*	90*	96*	82*	102*
CC(=O)c1c(C)[nH]c(C(=O)OCC(=O)Nc2cc(Cl)ccc2[N+](=O)[O-])c1C	70*	21	26	29	5	88*
CCN(C(=O)CSc1nc(C)nc2sc(C)c(C)c12)c1ccc(F)cc1	15	-3	-8	nt	4	-5
COc1ccc(CC(=O)Nc2nc(-c3cc(OC)ccc3OC)cs2)cc1	20	-2	-14	-4	-13	65*
Cc1nn(-c2ccc(Cl)cc2)c(Cl)c1/C=C(\C#N)C(N)=O	-4	-17	31	4	7	8
C[C@@H]1CN([C@H](C)CO)C(=O)c2cc(NC(=O)Nc3ccccc3)ccc2O[C@@H](C)CCCCO[C@H]1CN(C)C(=O)Nc1ccc(C(F)(F)F)cc1	nt	nt	84*	6	24	nt
COCC(=O)N1CCCCN2[C@H](C1)[C@@H](c1ccc(-c3ccc(C)cc3)cc1)[C@@H]2CO	nt	nt	115*	-24	2	nt
COc1cc(S(=O)(=O)N2CCCCC2)c(OC)cc1Br	0	-3	7	6	3	1
C[C@@H]1CCCCO[C@H](CN(C)Cc2ccc(Cl)c(Cl)c2)[C@@H](C)CN([C@H](C)CO)C(=O)c2cc(NC(=O)Nc3ccccc3)ccc2O1	nt	nt	9	-3	4	nt
COc1ccc(S(=O)(=O)N(C)C[C@H]2OCCCC[C@@H](C)Oc3ccc(NS(=O)(=O)c4ccc(Cl)cc4)cc3C(=O)N([C@@H](C)CO)C[C@H]2C)cc1	nt	nt	69*	17	7	nt
C[C@H](CO)N1C[C@H](C)[C@@H](CN(C)S(=O)(=O)c2cccs2)Oc2ncc(C#CCC3CCCC3)cc2C1=O	nt	nt	13	13	13	nt
SMILES	TROY signal inh	EBV LMP1 NFkB	PAX8 inh HTS	LGR2 inh	EWS-Fli block	TWEAK-Fn14 inh
C[C@@H]1CN([C@@H](C)CO)S(=O)(=O)c2ccc(C#C[C@@H](C)O)cc2O[C@@H]1CN(C)C(=O)Nc1ccccc1	nt	nt	-12	4	-4	nt
COc1ccc(NC(=O)N(C)C[C@H]2Oc3ccc(NC(=O)Nc4ccccc4)cc3CC(=O)N([C@@H](C)CO)C[C@H]2C)cc1	nt	nt	nt	8	-1	nt
C[C@@H]1CN([C@@H](C)CO)C(=O)c2c(c3ccccc3n2C)-c2ccccc2CO[C@H]1CN(C)Cc1ccc(Oc2ccccc2)cc1	nt	nt	nt	10	-10	nt
O=C1NC(=S)N/C1=C\c1cccnc1	32	10	-17	11	-28	50*
CCOC(=O)c1oc2ccccc2c1CSc1nnnn1-c1ccc(C)cc1	7	1	nt	3	nt	-6
c1ccc2[nH]c(-c3cnco3)cc2c1	52*	-16	10	-7	0	64*
CC1COc2ccccc2N1S(=O)(=O)c1ccc(Cl)cc1 (stereo unspecified)	11	-10	30	-9	17	6
COc1ccc(Cn2c(SCc3ccc(C)cc3)nc3cc(OC)c(OC)cc3c2=N)cc1Cl	27	90*	109*	nt	nt	-2
Cc1onc(-c2ccccc2Cl)c1C(=O)N1CCC(C(N)=O)CC1	-16	-7	-2	-5	6	0
COc1cccc(-c2cc3nc4c(c(NCC(C)(C)CN(C)C)n3n2)CCCC4)c1	81*	-7	-120	43	-25	61*
COc1ccc(S(=O)(=O)Nc2ccc3c(c2)CC(=O)N([C@@H](C)CO)C[C@H](C)[C@@H](CN(C)C(=O)Nc2ccc(F)cc2)O3)cc1	nt	nt	4	6	-7	nt
CCOC(=O)/C(C#N)=C/c1cc(C)n(-c2ccccc2)c1C	89*	-25	nt	nt	nt	84*
COc1ccc(-c2cc(C(=O)Nc3cc(OC)cc(C(=O)Nc4cccc(C(F)(F)F)c4)c3)[nH]n2)cc1	-9	-13	72*!	-13	2	-39
CCOC(=O)/C=C/C(=O)Nc1ccccc1-c1ccccc1NC(=O)/C=C/C(=O)OCC	-52	-33	14	40	18	58*
Cc1cccc(C2c3[nH]c4ccccc4c3CCN2Cc2cccn2-c2ncccn2)c1 (stereo unspecified)	-15	-11	18	24	-19	-11
C[C@H]1CN([C@@H](C)CO)C(=O)c2cc(NC(=O)Nc3ccc(C(F)(F)F)cc3)ccc2O[C@@H]1CN(C)S(=O)(=O)c1cn(C)cn1	nt	nt	nt	-9	-1	nt
C[C@H](CO)N1C[C@H](C)[C@H](CN(C)S(=O)(=O)c2ccccc2F)Oc2ncc(C#Cc3cccnc3)cc2C1=O	nt	nt	-7	13	10	nt
CN(C)S(=O)(=O)c1ccc(C(=O)Nc2nnc(SCC(=O)N3CCOCC3)s2)cc1	-11	17	-29	-13	-13	2
c1ccc(CCc2nn3c(-c4ccncc4)nnc3s2)cc1	29	29	nt	nt	nt	74*
O=C1C(C=NCc2cccnc2)=C(O)c2ccccc21	52*	62*	nt	nt	nt	27
COc1ccc(/C=N/NC(=O)c2cccnc2)cc1COc1ccc([N+](=O)[O-])c(C)c1	55*	-5	18	nt	47	23
